Source: PubChem BioAssay (EPA / NIEHS)
Activity calls are given as the source filed them. How the source made its calls: active means hit-call score of the fitted dose curve at least 0.9, where 1 is the maximum; inactive means score below 0.9.

Key:
Settings in all cases: mRNA level, 48 h; actives raise or lower the signal
[1] = read-out: growth arrest and DNA damage 45 (GADD45A), GADD45A (gene 1647); experiment: LTEA_HepaRG_GADD45A: Life Technologies and Expression Analysis (LTEA) Assay for growth arrest and DNA damage 45 (GADD45A) using HepaRG (AID 2283458)
In short: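 Human HepaRG liver cells are treated in duplicate for 48 h with chemicals in 0.5% DMSO, highest concentration 100 uM. Expression is read by qRT-PCR and analyzed in both directions against vehicle.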

[2] = read-out: ABC Transporter (ABCB1), ABCB1 (gene 5243); experiment: LTEA_HepaRG_ABCB1: Life Technologies and Expression Analysis (LTEA) Assay for ABC Transporter (ABCB1) using HepaRG (AID 2283460)
In short: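 HepaRG cells exposed in duplicate for 48 h in serum-free induction medium to eight half-log concentrations up to 100 uM in 0.5% DMSO. ABCB1 mRNA quantified by qRT-PCR, normalised to ACTB, GAPDH and POLR2A; fitted bidirectionally versus DMSO.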

[3] = read-out: growth arrest and DNA damage 45 (GADD45B), GADD45B (gene 4616); experiment: LTEA_HepaRG_GADD45B: Life Technologies and Expression Analysis (LTEA) Assay for growth arrest and DNA damage 45 (GADD45B) using HepaRG (AID 2283461)
In short: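 Differentiated human HepaRG cells in serum-free induction medium exposed 48 h in duplicate to eight concentrations, top 100 uM, half-log steps, 0.5% DMSO. GADD45B mRNA by TaqMan qRT-PCR, normalized to ACTB, GAPDH, POLR2A; bidirectional fit versus DMSO.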

[4] = read-out: ABC Transporter (ABCB11), ABCB11 (gene 8647); experiment: LTEA_HepaRG_ABCB11: Life Technologies and Expression Analysis (LTEA) Assay for ABC Transporter (ABCB11) using HepaRG (AID 2283463)
In short: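 Differentiated human HepaRG cells in serum-free induction medium, dosed in duplicate for 48 h. Eight-point half-log series from 100 uM in 0.5% DMSO; ABCB11 mRNA by qRT-PCR, normalized to ACTB, GAPDH, POLR2A, fitted bidirectionally versus DMSO.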

[5] = read-out: ABC Transporter (ABCC2), ABCC2 (gene 1244); experiment: LTEA_HepaRG_ABCC2: Life Technologies and Expression Analysis (LTEA) Assay for ABC Transporter (ABCC2) using HepaRG (AID 2283464)
In short: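 Differentiated HepaRG cells in serum-free induction medium exposed 48 h to eight half-log concentrations up to 100 uM, 0.5% DMSO, in duplicate. ABCC2 mRNA measured by qRT-PCR (TaqMan, Fluidigm), normalized to ACTB, GAPDH and POLR2A. Fitted in both directions against DMSO.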

[6] = read-out: ATP-citrate lyase (ACLY), ACLY (gene 47); experiment: LTEA_HepaRG_ACLY: Life Technologies and Expression Analysis (LTEA) Assay for ATP-citrate lyase (ACLY) using HepaRG (AID 2283466)
In short: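 Differentiated HepaRG cells exposed 48 h in serum-free induction medium to eight half-log concentrations up to 100 uM in 0.5% DMSO, duplicates. Transcript measured by Fluidigm TaqMan qRT-PCR, normalized to ACTB, GAPDH, POLR2A; bidirectional fit versus DMSO.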

[7] = read-out: Peroxisomal acyl-coenzyme A oxidase 1 (ACOX1) gene, ACOX1 (gene 51); experiment: LTEA_HepaRG_ACOX1: Life Technologies and Expression Analysis (LTEA) Assay for Peroxisomal acyl-coenzyme A oxidase 1 (ACOX1) gene using HepaRG (AID 2283467)
In short: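 HepaRG cells, plated 48 h then switched to serum-free induction medium, were exposed in duplicate for 48 h to 8-point half-log concentrations up to 100 uM in 0.5% DMSO. ACOX1 mRNA was measured by qRT-PCR, normalized to ACTB/GAPDH/POLR2A, and fitted bidirectionally versus DMSO.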

[8] = read-out: ABC Transporter (ABCC3), ABCC3 (gene 8714); experiment: LTEA_HepaRG_ABCC3: Life Technologies and Expression Analysis (LTEA) Assay for ABC Transporter (ABCC3) using HepaRG (AID 2283462)
In short: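 Differentiated human HepaRG cells exposed 48 h in serum-free induction medium, 0.5% DMSO vehicle, 8-point half-log series to 100 uM in duplicate. ABCC3 mRNA by qRT-PCR, normalised to ACTB, GAPDH, POLR2A; bidirectional fit vs DMSO.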

[9] = read-out: Forkhead box O3 (FOXO3), FOXO3 (gene 2309); experiment: LTEA_HepaRG_FOXO3: Life Technologies and Expression Analysis (LTEA) Assay for Forkhead box O3 (FOXO3) using HepaRG (AID 2283459)
In short: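 Differentiated human HepaRG cells, 48 h post-plating, exposed in duplicate for 48 h in serum-free induction medium; 8-point half-log series from 100 uM in 0.5% DMSO. FOXO3 mRNA by TaqMan qRT-PCR, normalized to ACTB/GAPDH/POLR2A; bidirectional fit versus DMSO.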

[10] = read-out: Broad substrate specificity ATP-binding cassette transporter ABCG2 (Homo sapiens) (UniProt Q9UNQ0); experiment: LTEA_HepaRG_ABCG2: Life Technologies and Expression Analysis (LTEA) Assay for ABC Transporter (ABCG2) using HepaRG (AID 2283465)
In short: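 Differentiated HepaRG cells were exposed for 48 h in serum-free induction medium to 8 half-log concentrations, top 100 uM, in 0.5% DMSO. ABCG2 mRNA was measured by qRT-PCR, normalized to ACTB, GAPDH and POLR2A, with bidirectional fitting versus DMSO.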

Measured: AC50

Sequence of Broad substrate specificity ATP-binding cassette transporter ABCG2 (Homo sapiens) (Q9UNQ0 whole entry, looked up): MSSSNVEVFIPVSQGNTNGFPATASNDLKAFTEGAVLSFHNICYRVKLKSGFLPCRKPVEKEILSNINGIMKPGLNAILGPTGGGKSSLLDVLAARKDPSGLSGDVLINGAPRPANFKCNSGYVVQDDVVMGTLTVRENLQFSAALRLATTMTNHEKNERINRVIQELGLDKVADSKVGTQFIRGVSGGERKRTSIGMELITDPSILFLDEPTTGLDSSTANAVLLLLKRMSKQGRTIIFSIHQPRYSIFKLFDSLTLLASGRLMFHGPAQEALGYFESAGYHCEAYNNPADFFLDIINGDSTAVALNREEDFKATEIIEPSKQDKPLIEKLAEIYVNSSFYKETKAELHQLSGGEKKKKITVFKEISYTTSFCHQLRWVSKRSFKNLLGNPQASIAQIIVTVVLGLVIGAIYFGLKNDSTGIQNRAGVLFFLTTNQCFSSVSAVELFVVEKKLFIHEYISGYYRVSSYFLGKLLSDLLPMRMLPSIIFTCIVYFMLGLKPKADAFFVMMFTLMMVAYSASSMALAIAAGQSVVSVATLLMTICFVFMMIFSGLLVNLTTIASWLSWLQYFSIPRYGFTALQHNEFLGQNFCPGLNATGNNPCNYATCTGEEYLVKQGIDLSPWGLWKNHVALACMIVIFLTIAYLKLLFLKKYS

Clc1cc(Cl)c(Cl)cc1Cl
inactive: [1] | [2] | [3] | [4] | [5] | [6] | [7]

C[Si]1(C)O[Si](C)(C)O[Si](C)(C)O[Si](C)(C)O1
inactive: [1] | [2] | [3] | [8] | [4] | [5] | [7]

Cc1ccc(Cl)cc1
inactive: [1] | [2] | [3] | [8] | [4] | [5] | [6] | [7]

CCOc1ccc2c(c1)C(C)=CC(C)(C)N2
active: [2] 5.26 µM
inactive: [1] | [3] | [4] | [5] | [6] | [7]

Cc1ccc2ncccc2c1
inactive: [9] | [2] | [3] | [8] | [4] | [5] | [10] | [6] | [7]

COCCOC[C@H](CC1(C(=O)NC2CCC(C(=O)O)CC2)CCCC1)C(=O)Oc1ccc2c(c1)CCC2 (stereo not given in full)
inactive: [1] | [2] | [3] | [8] | [4] | [5] | [6] | [7]

O=C(N[C@@H](Cc1ccccc1)[C@@H](O)C(=O)N1C[C@@H](O)[C@@H](O)C1)c1cc2cc(Cl)ccc2[nH]1
active: [2] 9.92 µM | [10] 50 µM | [6] 50 µM
inactive: [9] | [3] | [8] | [4] | [5] | [7]

CCCCCCCCCCCCCO
inactive: [9] | [2] | [3] | [8] | [4] | [5] | [10] | [6] | [7]

NC(=O)Cn1c(=O)cc(CCN2CCN(c3nccc4sccc34)CC2)c2ccc(F)cc21
active: [2] 36.6 µM | [8] 78.1 µM
inactive: [9] | [3] | [4] | [5] | [6] | [7]

COc1cc(C=O)ccc1O
inactive: [9] | [2] | [3] | [8] | [4] | [5] | [10] | [6] | [7]

CN[C@H]1CC[C@@H](c2ccc(Cl)c(Cl)c2)c2ccc(S(N)(=O)=O)cc21
inactive: [1]
active: [2] 89.3 µM | [3] 80.4 µM | [4] 15.8 µM | [5] 63.5 µM | [6] 63.6 µM | [7] 12.2 µM

Cc1cccc(C)c1O
inactive: [1] | [2] | [3] | [4] | [5] | [10] | [6] | [7]

COc1cc(S(=O)(=O)O)c(C)cc1N=Nc1c(O)ccc2cc(S(=O)(=O)O)ccc12
inactive: [1] | [2] | [3] | [8] | [4] | [5] | [10] | [6] | [7]

CCCc1cc(=O)[nH]c(=S)[nH]1
inactive: [9] | [2] | [3] | [4] | [5] | [10] | [6] | [7]

Cc1cccc(Nc2cc(Cl)nc(SCC(=O)O)n2)c1C
active: [2] 50 µM | [5] 82.3 µM | [7] 10.9 µM
inactive: [9] | [3] | [8] | [4] | [6]

FC(F)(F)C(F)(F)C(F)(F)C(F)(F)C(F)(F)C(F)(F)CCI
inactive: [1] | [2] | [3] | [4] | [5] | [10] | [6] | [7]

Cc1cc(=O)[nH]c(=S)[nH]1
inactive: [9] | [2] | [3] | [8] | [4] | [5] | [6] | [7]

CCCCc1ccc2c(n1)[C@@H](c1ccc(OC)cc1C[C@H](C)C(=O)O)[C@H](C(=O)O)[C@H]2c1ccc2c(c1)OCO2
inactive: [1] | [2] | [3] | [8] | [4] | [5] | [10] | [6] | [7]

CC1(C)CC(N=C=O)CC(C)(CN=C=O)C1 (stereo not given)
inactive: [9] | [2] | [3] | [8] | [5] | [10] | [6] | [7]
active: [4] 50 µM

CCc1c(C(=O)NN2CCCCC2)nn(-c2ccc(Cl)cc2Cl)c1-c1ccc(Br)cc1
active: [1] 82.1 µM | [2] 86.8 µM | [3] 50 µM | [4] 39 µM | [5] 68.6 µM | [6] 12.5 µM | [7] 32.3 µM

C1CCC(SSC2CCCCC2)CC1
inactive: [9] | [2] | [3] | [8] | [4] | [5] | [6] | [7]

CCCCN(CCCC)CCCC
inactive: [1] | [2] | [3] | [8] | [4] | [5] | [10] | [6] | [7]

Cc1ccc(C)c(C)c1
inactive: [1] | [2] | [3] | [4] | [5] | [6] | [7]

C=CCOC(=O)c1ccccc1C(=O)OCC=C
inactive: [9] | [2] | [3] | [8] | [4] | [5] | [10] | [6] | [7]

Nc1ccccc1N
active: [1] 50 µM | [2] 68.9 µM | [3] 50 µM | [5] 71 µM | [7] 62.3 µM

CCCCCCCC=O
inactive: [1] | [2] | [3] | [8] | [4] | [5] | [6] | [7]

O=[N+]([O-])C(CO)(CO)CO
inactive: [1] | [2] | [3] | [4] | [5] | [10] | [7]
